# Rows were chosen to be rich in hits. Some 3.5% of all compounds tested hit in one or more screens of this group.
# FBW7 act: human FBW7 E3 ligase activation, primary screen; AlphaScreen FBW7–phospho-cyclin E peptide binding, activator screen; normalized activity (activation), % at 26.1 µM; 650,000 compounds, 0.13% hits; in the data active = normalized activity above about 1.9%;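 note: purified mutant Fbw7 with reduced substrate affinity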
# TEAD-YAP inh: TEAD-YAP interaction inhibition | HEK-TIYL cells, TEAD-Gal4/YAP UAS-luciferase luminescence | inhibition, % at 9.12 µM | 640,000 compounds, 1.4% hits | AID 1259422; in the data active = inhibition above about 32%
# MITF inh: inhibitors of human MITF; O75030; AlphaScreen MITF homodimerization, bead proximity signal; inhibition, % at 2.6 µM; 650,000 compounds, 0.91% hits; in the data active = inhibition above about 50%
# Target sequence (O75030 whole entry, looked up): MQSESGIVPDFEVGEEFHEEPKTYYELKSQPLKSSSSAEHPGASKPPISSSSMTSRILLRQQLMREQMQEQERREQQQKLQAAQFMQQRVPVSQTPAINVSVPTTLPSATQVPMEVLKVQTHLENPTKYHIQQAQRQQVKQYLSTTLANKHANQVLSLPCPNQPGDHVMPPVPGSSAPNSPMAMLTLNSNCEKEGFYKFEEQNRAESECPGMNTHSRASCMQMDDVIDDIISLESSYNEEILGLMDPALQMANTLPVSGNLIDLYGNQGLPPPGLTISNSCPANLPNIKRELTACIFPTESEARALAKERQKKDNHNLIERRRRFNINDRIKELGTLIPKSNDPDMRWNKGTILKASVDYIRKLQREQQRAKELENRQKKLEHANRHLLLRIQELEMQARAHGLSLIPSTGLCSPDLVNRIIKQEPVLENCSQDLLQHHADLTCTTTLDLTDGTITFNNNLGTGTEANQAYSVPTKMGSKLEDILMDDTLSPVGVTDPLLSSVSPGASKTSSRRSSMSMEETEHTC
# GPR151 activ: activates the human receptor GPR151 | PathHunter beta-arrestin GPR151 cells, luminescence | activation, % at 11.2 µM | Q8TDV0 | 650,000 compounds, 1% hits; in the data active = activation above about 4.9%
# A number is an active result; i = inactive; ! = a repeat was not active.
SMILES,FBW7 act,TEAD-YAP inh,MITF inh,GPR151 activ
CN(C)c1ccc(/C=C(\C(N)=O)c2nc3ccccc3[nH]2)cc1,i,83,i,i
COc1ccc(C(CC(=O)O)NC(=O)COc2cc(C)ccc2C)cc1OC (centres undefined),2.9,i,i,i
N=C1C(c2nc3ccccc3s2)=C(O)CN1/N=C/c1ccc(O)c(O)c1O,i,i,56,i
CN1CCCc2cc(CN3CCc4nnc(CCNC(=O)c5ccco5)n4CC3)ccc21,i,i,i,i
COc1cccc(/C=c2/sc3nc4ccccc4n3c2=O)c1,i,50,i,i
Cn1c(Nc2nccc(Nc3ccc(N4CCOCC4)cc3)n2)nc2ccccc21,i,54,i,i
CCCCc1ccc(C(=O)N/C(=C\c2ccc(F)cc2)C(=O)Nc2ccc(C)c(F)c2)cc1,i,i,i,i
CC1Cc2ccccc2N1C(=O)CNCCCN(C)C (centres undefined),i,i,i,i
CCOc1ccc(/C=C2\C(=O)ON=C2c2ccc(Cl)cc2)cc1,i,i,59.3,i
Cc1cccc(NC(=O)Cc2nn(C)c(=O)c3ccccc23)c1,i,45,i,i
Cc1ccc(N2C(=O)CC(NC34CC5CC(CC(C5)C3)C4)C2=O)cc1 (centres undefined),i,i,i,i
O=C(Cc1ccccc1)NCC(=O)NNC(=O)CSc1ccc(Cl)cc1,i,i,i,i
CN(c1ncccc1CNc1cc(Nc2ccc3c(c2)CC(=O)N3)ncc1C(F)(F)F)S(C)(=O)=O,i,35,i,i
COc1ccc2oc(=Nc3cccc(C#N)c3)c(C(N)=O)cc2c1,i,i,i,i
c1ccc(C(CCn2ccnc2)Nc2nncc(-c3ccc4c(c3)OCO4)n2)cc1 (centres undefined),i,44.6,i,i
Cc1cc(NC(=O)c2ncoc2-c2ccc3ccccc3c2)no1,i,i,i,i
COc1cccc(C(=O)NC(=S)Nc2ccccc2F)c1,i,i,i,i
O=C(CCl)Nc1ccc2c(c1)OCCO2,i,i,i,i
COc1ccc(NC(=O)NC(=O)c2c(Cl)ccc(Cl)c2OC)cc1,i,37.5,i,i
COc1ccc(/C=C/c2nc3ccccc3[nH]2)cc1,i,87.6,i,i
CC(=NCCCN1CCOCC1)c1c(C)[nH]n(-c2nc3ccccc3s2)c1=O,i,32.9!,i,i
Cc1cc(C(=O)CSc2nnc3ccccn23)c(C)n1Cc1ccccc1,i,63.7,i,i
CCn1nc(CCC(=O)O)c2ccccc2c1=O,i,i,i,i
NC(=O)c1ccccc1NC(=O)c1ccc(Cn2nnc3ccccc32)cc1,i,56.1,i,i
CCC(C)Nc1ncnc2ccccc12 (centres undefined),i,39,i,i
SMILES,FBW7 act,TEAD-YAP inh,MITF inh,GPR151 activ
CCNC(=O)c1ccc(-c2ccccc2)cc1,i,i,i,i
CC(=O)c1cccc(-c2nc(NCCCN3CCCC3=O)c3ncn(C(C)C)c3n2)c1,i,44,i,i
CCCCC(=O)Nc1cc(C)c(Cl)cc1OC,i,i,i,i
CC(C)C(C(=O)O)N1C(=O)/C(=C/C=C/c2ccco2)SC1=S (centres undefined),i,i,64.0,i
O=C(Cc1ccccc1)Nc1cccc(-c2nnc(-c3cccc(NC(=O)Cc4ccccc4)c3)o2)c1,i,i,i,i
c1cncc(CCNc2ccc3ncc(-c4cc5ccccc5s4)n3n2)c1,i,72.6,i,i
COc1ccc(CCNC(=O)CCCCCn2c(SCC(=O)NCc3ccccc3)nc3cc4c(cc3c2=O)OCO4)cc1OC,i,i,i,i
COc1ccccc1NS(=O)(=O)c1ccc(Br)c(C(=O)Nc2ccccc2)c1,i,i,i,i
COc1cn(CC(=O)Nc2cccc(C)c2)c(CSc2ncccn2)cc1=O,i,i,i,i
CCN(CC)C(=O)C1CCCN(c2nc(NCc3nc4ccccc4[nH]3)c3ncn(-c4ccsc4)c3n2)C1 (centres undefined),i,85,i,i
Cc1nc2sccn2c1-c1csc(Nc2cccc(O)c2)n1,i,37.2,i,i
Fc1cnc(Nc2ccc(Cn3ccnc3)cc2)nc1-c1cc(N2CCOCC2)cc(C(F)(F)F)c1,i,40,i,i
COc1ccc(/C=C/c2nc(O)c([N+](=O)[O-])c(=O)[nH]2)cc1I,i,i,i,i
CN(C)CCN(C(=O)c1c(F)cccc1F)c1nc2ccccc2s1,i,i,i,i
COc1ccc(N(CC(=O)Nc2c(C)cccc2C)S(C)(=O)=O)c(OC)c1,i,i,i,i
CCN1CCn2c3c(c4cc(Br)ccc42)CCCC31 (centres undefined),i,i,i,i
COC(=O)c1cc(S(=O)(=O)N2CCc3ccccc32)cn1C,i,i,i,i
COc1ccc(C2NC(=O)c3[nH]nc(-c4ccc(C)cc4)c32)c(OC)c1 (centres undefined),i,44.3,i,i
COc1cc(CNc2nccn3c(-c4cccc(Cl)c4)cnc23)cc(OC)c1OC,i,i,i,i
C=CCN1C(=O)NC(=O)/C(=C/C=C/c2ccco2)C1=O,i,i,i,i
NC(=O)/C=C/C(=O)Nc1cccc(C(F)(F)F)c1,i,43,i,i
CCC(C)C(=O)N1CCCC(c2nc(-c3cccc(OC)c3)no2)C1 (centres undefined),i,61,i,i
CC(C)C(=O)NC(c1ccco1)c1ccc2cccnc2c1O (centres undefined),i,64,i,i
O=C(Nc1ccc(Br)cc1)c1ccc(F)c(S(=O)(=O)N2CCCc3ccccc32)c1,i,46,i,i
CN(c1ncccc1CNc1nc(Nc2ccc3c(c2)CC(=O)N3)ncc1C(F)(F)F)S(C)(=O)=O,i,77,i,i
SMILES,FBW7 act,TEAD-YAP inh,MITF inh,GPR151 activ
COc1cc(C2C=C(c3ccc(C)cc3)Nc3ncnn32)cc(OC)c1OC (centres undefined),i,62,i,i
CN1C(C(=O)N2CCN(Cc3ccccc3)CC2)CC(c2cccs2)NS1(=O)=O (centres undefined),i,i,i,i
CCc1ccc2c(c1)/C(=c1/sc3n(c1=O)CN(c1cccc(C(=O)O)c1)CN=3)C(=O)N2,3.9,i,i,i
CCOC(=O)C1=C(N)n2c(s/c(=C\c3ccc(O)cc3)c2=O)=C(C#N)C1c1ccc(O)cc1 (centres undefined),i,i,i,i
CC1=C(C(=O)Nc2ccccc2)C(c2ccccc2Cl)NC(=O)N1 (centres undefined),i,i,i,i
CC1=C(C(=O)OCC(C)C)C(c2ccccc2F)C2=C(CC(c3cccs3)CC2=O)N1 (centres undefined),i,32.5,i,i
COc1ccccc1N1CCN(C2CCCN(C3CCC3)C2)CC1 (centres undefined),i,i,i,i
COc1cc(CNc2ccnc3c(-c4cccc(F)c4)cnn23)cc(OC)c1OC,1.9,i,i,i
Cc1nc(NCCC2=CCCCC2)c2c3c(sc2n1)CCC3,i,i,i,i
Cc1nc2c(c(=O)[nH]1)CN(CC1=Cc3ccccc3OC1)CC2,i,i,i,i
Oc1c(C(c2ccc(Cl)cc2)N2CCOCC2)ccc2cccnc12 (centres undefined),i,77.5,i,i
CN(C)CCNC(=S)Nc1ccc(F)cc1,i,i,i,i
COc1cccc(/C=C2\SC(=Nc3ccc(O)cc3)NC2=O)c1OC,i,46,i,i
O=C(Nc1cccc(O)c1)c1ccc(Oc2ccccc2)cc1,i,92.9,i,i
COc1cccc(CN(CCN(C)C)C(=O)Nc2ccc(-c3cn[nH]c3)cc2)c1,i,i,i,i
